Among the data in ChEMBL document CHEMBL1961873, “Compounds: GSK PKIS; Assays: Nanosyn kinase panel” (2012) are inhibition values, retold here.

Assay [1] has as its target 5'-AMP-activated protein kinase catalytic subunit alpha-2 (Homo sapiens) (UniProt P54646). The following applies: at 1 µM.
Assay [2] has as its target T1, NUAK family SNF1-like kinase 1 (Homo sapiens) (UniProt O60285).
T1 sequence (whole entry): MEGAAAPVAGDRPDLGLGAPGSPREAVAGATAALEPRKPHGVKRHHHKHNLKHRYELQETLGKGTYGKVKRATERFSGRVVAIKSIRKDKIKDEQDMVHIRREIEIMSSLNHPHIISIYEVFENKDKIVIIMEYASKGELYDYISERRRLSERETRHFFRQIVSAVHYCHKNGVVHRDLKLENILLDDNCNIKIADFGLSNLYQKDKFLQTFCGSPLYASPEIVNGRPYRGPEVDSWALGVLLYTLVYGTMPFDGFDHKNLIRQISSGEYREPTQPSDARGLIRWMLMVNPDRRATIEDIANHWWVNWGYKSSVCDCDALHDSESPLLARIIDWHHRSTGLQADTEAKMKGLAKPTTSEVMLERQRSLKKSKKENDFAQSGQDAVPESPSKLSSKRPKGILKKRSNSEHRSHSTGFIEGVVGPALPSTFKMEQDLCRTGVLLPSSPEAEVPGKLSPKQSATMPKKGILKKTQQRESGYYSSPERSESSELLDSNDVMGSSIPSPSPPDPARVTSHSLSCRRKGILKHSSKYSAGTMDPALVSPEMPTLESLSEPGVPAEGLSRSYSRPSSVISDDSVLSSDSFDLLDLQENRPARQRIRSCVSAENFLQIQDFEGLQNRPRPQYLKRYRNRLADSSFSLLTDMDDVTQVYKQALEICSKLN
Particulars: at 0.1 µM.

The target in assay [3] is T1, NUAK family SNF1-like kinase 1 (Homo sapiens). The following applies: at 1 µM.
For assay [4], the target named is T2, Serine/threonine-protein kinase BRSK1 (Homo sapiens) (UniProt Q8TDC3).
T2 sequence (whole entry): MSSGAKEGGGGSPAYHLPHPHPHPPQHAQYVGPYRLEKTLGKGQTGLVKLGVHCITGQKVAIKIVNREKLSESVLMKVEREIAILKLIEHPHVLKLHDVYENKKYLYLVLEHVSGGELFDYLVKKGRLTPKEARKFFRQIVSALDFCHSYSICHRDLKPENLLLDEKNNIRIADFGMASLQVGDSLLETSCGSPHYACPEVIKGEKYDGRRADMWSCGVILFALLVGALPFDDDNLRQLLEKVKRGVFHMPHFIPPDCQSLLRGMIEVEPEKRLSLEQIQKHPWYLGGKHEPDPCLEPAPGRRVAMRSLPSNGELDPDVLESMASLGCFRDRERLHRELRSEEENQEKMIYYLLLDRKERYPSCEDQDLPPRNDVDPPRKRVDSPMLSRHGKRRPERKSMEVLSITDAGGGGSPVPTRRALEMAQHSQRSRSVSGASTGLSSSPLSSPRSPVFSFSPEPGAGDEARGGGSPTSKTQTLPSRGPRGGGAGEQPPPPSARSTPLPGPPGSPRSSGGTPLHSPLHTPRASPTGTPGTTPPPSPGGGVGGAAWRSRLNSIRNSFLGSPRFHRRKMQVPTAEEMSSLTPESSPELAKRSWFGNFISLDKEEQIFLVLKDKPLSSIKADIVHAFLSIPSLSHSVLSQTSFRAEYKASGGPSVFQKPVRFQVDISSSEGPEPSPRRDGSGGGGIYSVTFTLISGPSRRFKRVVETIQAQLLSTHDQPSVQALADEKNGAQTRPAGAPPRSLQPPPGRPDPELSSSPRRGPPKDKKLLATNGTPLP
The following applies: at 0.1 µM.

Assay [5] has as its target T2, Serine/threonine-protein kinase BRSK1 (Homo sapiens). The following applies: at 1 µM.
The target in assay [6] is T3, Serine/threonine-protein kinase BRSK2 (Homo sapiens) (UniProt Q8IWQ3).
T3 sequence (whole entry): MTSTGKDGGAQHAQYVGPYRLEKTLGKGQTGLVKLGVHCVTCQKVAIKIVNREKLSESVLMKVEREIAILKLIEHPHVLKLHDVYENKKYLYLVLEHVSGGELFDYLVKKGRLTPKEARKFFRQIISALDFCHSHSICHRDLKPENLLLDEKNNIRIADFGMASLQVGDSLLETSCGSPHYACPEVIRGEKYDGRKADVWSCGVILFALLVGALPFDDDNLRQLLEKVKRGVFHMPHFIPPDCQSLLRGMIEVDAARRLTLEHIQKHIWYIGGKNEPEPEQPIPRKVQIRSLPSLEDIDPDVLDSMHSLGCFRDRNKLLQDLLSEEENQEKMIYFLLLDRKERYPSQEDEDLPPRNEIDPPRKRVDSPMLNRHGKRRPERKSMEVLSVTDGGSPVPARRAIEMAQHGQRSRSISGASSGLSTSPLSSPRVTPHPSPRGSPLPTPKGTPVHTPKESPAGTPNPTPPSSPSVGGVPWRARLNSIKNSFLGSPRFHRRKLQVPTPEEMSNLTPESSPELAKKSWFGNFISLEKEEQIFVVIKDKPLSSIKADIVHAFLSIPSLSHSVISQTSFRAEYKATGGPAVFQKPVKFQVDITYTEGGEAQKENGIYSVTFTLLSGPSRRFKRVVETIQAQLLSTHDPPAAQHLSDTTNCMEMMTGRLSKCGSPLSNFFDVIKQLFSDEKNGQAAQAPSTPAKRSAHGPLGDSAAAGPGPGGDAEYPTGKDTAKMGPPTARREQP
The following applies: at 0.1 µM.

In assay [7] the target is T3, Serine/threonine-protein kinase BRSK2 (Homo sapiens). The following applies: at 1 µM.
In assay [8] the target is Calcium/calmodulin-dependent protein kinase type 1D (Homo sapiens) (UniProt Q8IU85). The following applies: at 0.1 µM.
The target is the same in assay [9]. The following applies: at 1 µM.
For assay [10], the target named is Calcium/calmodulin-dependent protein kinase type II subunit alpha (Homo sapiens) (UniProt Q9UQM7). The following applies: at 0.1 µM.
The target is the same in assay [11]. Particulars: at 1 µM.
For assay [12], the target named is Calcium/calmodulin-dependent protein kinase type II subunit delta (Homo sapiens) (UniProt Q13557). The following applies: at 0.1 µM.
Assay [13] shares this target. Particulars: at 1 µM.
Assay [14] deals with T4, Calcium/calmodulin-dependent protein kinase type IV (Homo sapiens) (UniProt Q16566).
T4 sequence (whole entry): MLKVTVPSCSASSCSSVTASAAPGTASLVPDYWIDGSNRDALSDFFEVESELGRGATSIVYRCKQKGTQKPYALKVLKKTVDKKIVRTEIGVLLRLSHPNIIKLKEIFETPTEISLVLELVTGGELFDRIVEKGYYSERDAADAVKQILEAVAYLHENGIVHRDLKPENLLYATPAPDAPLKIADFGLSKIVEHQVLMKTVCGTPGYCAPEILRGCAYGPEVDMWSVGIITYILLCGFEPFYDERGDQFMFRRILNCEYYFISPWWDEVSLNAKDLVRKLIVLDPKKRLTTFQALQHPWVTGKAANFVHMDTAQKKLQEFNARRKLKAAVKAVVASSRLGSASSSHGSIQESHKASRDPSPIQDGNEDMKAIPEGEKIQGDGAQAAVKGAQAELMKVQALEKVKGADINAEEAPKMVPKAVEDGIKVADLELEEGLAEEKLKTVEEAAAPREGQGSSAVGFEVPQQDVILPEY
Particulars: at 0.1 µM.

The target of assay [15] is T4, Calcium/calmodulin-dependent protein kinase type IV (Homo sapiens). Particulars: at 1 µM.
Assay [16] deals with T5, Serine/threonine-protein kinase Chk1 (Homo sapiens) (UniProt O14757).
T5 sequence (whole entry): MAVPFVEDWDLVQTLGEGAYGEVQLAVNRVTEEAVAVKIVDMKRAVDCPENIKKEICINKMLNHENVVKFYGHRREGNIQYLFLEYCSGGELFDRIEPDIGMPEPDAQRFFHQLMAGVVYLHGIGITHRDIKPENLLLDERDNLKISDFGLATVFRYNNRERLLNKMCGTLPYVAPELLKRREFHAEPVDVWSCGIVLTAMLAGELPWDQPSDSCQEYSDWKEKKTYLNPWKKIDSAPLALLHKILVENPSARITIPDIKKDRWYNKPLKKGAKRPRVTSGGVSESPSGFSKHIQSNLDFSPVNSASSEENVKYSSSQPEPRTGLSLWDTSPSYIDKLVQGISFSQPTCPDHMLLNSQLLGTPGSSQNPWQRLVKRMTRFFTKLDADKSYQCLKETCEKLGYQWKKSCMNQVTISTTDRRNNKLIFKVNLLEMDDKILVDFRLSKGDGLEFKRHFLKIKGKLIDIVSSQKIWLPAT
The following applies: at 0.1 µM.

Assay [17] concerns the target T5, Serine/threonine-protein kinase Chk1 (Homo sapiens). Particulars: at 1 µM.
Assay [18] has as its target Serine/threonine-protein kinase Chk2 (Homo sapiens) (UniProt O96017). Particulars: at 0.1 µM.
The target is the same in assay [19]. The following applies: at 1 µM.
The target in assay [20] is Death-associated protein kinase 1 (Homo sapiens) (UniProt P53355). The following applies: at 0.1 µM.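 Note: reported figure is the mean inhibition of DAPK1.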
Chain of Death-associated protein kinase 1 (Homo sapiens) (P53355 whole entry, looked up): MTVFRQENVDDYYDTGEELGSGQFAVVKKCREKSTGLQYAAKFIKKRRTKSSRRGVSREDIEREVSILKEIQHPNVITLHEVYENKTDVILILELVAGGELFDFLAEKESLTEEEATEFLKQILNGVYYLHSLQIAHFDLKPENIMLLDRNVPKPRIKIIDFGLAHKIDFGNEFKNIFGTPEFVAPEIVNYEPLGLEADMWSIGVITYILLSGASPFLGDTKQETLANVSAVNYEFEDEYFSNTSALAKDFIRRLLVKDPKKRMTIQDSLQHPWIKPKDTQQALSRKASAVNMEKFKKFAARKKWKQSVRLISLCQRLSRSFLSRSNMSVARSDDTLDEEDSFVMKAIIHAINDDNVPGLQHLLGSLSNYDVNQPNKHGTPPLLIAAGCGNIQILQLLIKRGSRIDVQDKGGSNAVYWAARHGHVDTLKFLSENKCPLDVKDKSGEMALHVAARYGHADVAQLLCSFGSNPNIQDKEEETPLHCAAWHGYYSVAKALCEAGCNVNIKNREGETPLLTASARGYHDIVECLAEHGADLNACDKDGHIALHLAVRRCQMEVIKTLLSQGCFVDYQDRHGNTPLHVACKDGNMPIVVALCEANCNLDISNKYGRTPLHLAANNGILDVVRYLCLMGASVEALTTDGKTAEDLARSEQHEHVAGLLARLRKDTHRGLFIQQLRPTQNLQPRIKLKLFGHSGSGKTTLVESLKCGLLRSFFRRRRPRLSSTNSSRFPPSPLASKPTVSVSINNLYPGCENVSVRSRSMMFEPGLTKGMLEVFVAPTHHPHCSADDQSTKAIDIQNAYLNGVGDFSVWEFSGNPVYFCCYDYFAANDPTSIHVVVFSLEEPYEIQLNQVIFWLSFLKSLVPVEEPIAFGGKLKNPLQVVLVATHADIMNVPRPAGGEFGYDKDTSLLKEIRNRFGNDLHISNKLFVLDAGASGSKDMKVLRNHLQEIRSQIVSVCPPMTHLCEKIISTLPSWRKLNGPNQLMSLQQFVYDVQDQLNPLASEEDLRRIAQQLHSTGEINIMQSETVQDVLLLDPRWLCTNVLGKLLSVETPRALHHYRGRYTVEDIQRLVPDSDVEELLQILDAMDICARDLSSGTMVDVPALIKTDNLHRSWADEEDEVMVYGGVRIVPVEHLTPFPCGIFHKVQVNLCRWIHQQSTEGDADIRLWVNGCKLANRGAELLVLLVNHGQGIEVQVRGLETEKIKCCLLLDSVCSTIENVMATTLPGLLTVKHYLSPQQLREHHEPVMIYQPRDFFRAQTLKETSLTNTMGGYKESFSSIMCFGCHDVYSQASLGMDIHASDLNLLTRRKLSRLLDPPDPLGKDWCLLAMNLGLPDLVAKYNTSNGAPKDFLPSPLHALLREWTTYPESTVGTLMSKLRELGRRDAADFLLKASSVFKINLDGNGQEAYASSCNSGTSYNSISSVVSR

Chain of Serine/threonine-protein kinase Chk2 (Homo sapiens) (O96017 whole entry): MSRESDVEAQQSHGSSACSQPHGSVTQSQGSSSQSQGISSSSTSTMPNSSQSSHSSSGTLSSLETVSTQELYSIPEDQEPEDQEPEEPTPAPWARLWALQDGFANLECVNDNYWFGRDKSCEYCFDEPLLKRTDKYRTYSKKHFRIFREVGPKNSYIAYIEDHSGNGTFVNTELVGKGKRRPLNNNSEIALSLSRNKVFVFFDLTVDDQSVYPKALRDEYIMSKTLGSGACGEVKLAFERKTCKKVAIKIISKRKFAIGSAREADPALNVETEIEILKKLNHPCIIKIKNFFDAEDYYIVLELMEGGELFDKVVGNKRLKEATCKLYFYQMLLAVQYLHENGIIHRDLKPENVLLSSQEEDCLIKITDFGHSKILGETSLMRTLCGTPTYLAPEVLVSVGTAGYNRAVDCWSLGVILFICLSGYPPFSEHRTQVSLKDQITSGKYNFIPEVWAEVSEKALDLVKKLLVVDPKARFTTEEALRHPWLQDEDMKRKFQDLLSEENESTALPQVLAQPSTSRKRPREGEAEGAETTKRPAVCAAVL
Chain of Calcium/calmodulin-dependent protein kinase type 1D (Homo sapiens) (Q8IU85 whole entry, looked up): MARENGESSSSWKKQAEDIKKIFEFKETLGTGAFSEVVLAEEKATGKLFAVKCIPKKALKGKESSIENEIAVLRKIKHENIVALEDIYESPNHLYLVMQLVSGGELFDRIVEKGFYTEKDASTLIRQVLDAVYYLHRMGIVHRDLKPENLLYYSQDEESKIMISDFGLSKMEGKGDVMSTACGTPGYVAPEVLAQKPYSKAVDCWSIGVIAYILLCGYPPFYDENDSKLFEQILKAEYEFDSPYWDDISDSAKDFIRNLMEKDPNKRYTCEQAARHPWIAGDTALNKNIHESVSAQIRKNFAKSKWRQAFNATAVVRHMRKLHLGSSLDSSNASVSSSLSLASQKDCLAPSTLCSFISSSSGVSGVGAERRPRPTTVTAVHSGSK
Chain of 5'-AMP-activated protein kinase catalytic subunit alpha-2 (Homo sapiens) (P54646 whole entry, looked up): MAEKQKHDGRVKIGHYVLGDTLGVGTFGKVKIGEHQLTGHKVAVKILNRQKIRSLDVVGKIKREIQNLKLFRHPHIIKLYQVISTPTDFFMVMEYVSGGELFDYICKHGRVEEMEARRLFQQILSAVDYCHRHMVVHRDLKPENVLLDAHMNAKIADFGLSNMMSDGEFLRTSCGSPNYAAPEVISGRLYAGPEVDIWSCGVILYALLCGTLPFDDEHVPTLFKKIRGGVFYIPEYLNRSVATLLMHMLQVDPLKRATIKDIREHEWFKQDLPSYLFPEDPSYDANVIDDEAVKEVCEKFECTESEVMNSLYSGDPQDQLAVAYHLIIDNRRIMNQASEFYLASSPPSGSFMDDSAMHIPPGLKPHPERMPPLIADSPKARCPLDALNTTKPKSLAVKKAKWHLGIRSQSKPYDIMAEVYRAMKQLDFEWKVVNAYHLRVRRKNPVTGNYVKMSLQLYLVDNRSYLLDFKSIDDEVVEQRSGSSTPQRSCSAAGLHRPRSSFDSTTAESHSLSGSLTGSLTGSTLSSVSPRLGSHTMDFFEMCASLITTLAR
Chain of Calcium/calmodulin-dependent protein kinase type II subunit delta (Homo sapiens) (Q13557 whole entry): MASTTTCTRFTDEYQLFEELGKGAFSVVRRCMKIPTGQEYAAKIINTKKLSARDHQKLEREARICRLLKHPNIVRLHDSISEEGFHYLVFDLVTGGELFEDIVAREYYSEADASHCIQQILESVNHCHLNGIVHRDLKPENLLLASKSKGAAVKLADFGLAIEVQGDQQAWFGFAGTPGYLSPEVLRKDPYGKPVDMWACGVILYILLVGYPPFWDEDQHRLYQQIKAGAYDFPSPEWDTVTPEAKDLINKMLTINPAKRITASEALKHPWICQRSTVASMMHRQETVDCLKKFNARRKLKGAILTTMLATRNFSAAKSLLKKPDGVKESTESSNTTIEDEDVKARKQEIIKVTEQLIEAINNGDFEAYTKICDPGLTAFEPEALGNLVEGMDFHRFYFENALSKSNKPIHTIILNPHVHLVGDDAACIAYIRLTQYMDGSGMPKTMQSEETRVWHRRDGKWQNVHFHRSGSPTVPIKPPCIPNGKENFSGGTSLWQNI
Chain of Calcium/calmodulin-dependent protein kinase type II subunit alpha (Homo sapiens) (Q9UQM7 whole entry): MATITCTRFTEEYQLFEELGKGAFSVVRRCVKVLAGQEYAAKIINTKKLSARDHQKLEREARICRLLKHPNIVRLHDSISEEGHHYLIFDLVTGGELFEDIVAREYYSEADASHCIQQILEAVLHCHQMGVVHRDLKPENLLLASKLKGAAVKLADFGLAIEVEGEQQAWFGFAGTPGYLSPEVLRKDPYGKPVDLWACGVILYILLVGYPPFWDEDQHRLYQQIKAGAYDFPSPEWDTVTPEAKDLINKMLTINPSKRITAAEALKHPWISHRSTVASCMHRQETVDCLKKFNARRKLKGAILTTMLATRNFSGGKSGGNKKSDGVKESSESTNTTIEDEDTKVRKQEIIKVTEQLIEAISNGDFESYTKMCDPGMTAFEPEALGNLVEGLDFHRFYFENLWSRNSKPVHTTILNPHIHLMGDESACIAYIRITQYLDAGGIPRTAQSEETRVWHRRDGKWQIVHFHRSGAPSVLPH

Regarding `NC(=O)c1cc(-c2ccncc2)cc(-c2ccccc2)c1N`, the inhibition – broadly, the relative decrease from the control value, in per cent – came out at 4.03% in assay [1]; 0.7% in assay [2]; 1.68% in assay [3]; 2.46% in assay [4]; 4.23% in assay [5]; 1.64% in [6]. The inhibition in [7] worked out at 2.72%; in assay [8], 0.15%; in assay [9] it was 1.27%; in assay [10], 2.51%; in [11], 3.97%; in assay [12] it was 4.41%. For the same compound, the inhibition in assay [13] is 4.63%; in assay [14] it was 0.2%; in assay [15], -0.82%; in assay [16], -1.87%; in assay [17], -2.65%; in assay [18] it was -1.34%. For the same compound, the inhibition in assay [19] was -0.01%; in assay [20], -2.69%.

As to `CCc1nccc2c1nc(-c1nonc1N)n2CC`, the inhibition in [1] stood at 2%; in assay [2] it was 2.71%; in assay [3] it was 4.47%; in [4], 0.98%; in [5], 4.27%; in assay [6], 2.16%. For the same compound, the inhibition in assay [7] turned out to be 4.53%; in assay [8], 1.07%; in [9] it was 1.8%; in assay [10] it was 0.2%; in [11], 2.34%; in [12] it was 2%. In addition, the inhibition was 3.76% in [13]; 2.07% in assay [14]; 1.55% in assay [15]; 1.61% in assay [16]; -3.41% in assay [17]; -1.09% in assay [18]. Further, the figures for the inhibition in assay [19] and in assay [20] were -0.94% and 0.87%, respectively.

In the case of `CCN(CC)Cc1ccc(Nc2nccc(-c3cnn4ncccc34)n2)cc1`, the inhibition amounted to 12.7% in assay [1]; 69% in [2]; 84.3% in assay [3]; 3.36% in assay [4]; 3.16% in [5]; 2.2% in assay [6]. Besides, the inhibition in assay [7] was 10.6%; in assay [8], -0.62%; in assay [9], 4.23%; in assay [10] it was 2.6%; in [11] it was 4.21%; in assay [12], 3.84%. Also, the inhibition in [13] was 14.3%; in assay [14] it was -0.37%; in assay [15], 0.34%; in assay [16] it was 1.29%; in assay [17] it was 11.6%; in [18], 2.5%. Further, the inhibition amounted to 7.56% in [19] and 2.68% in assay [20].

For the compound `CN(C)CCCNc1nccc(-c2c(-c3ccc(F)cc3)nn3cc(C(F)(F)F)ccc23)n1`, the inhibition in assay [1] was 2.79%; in assay [2] it was -1.31%; in [3], 7.22%; in assay [4], 1.29%; in [5], 4.81%; in [6] it was 0.82%. In addition, the inhibition in [7] was determined as 4.17%; in [8], 1.56%; in assay [9] it was 1.39%; in [10], 3.05%; in assay [11] it was 4.26%; in [12], 3.65%. Moreover, the inhibition in assay [13] was 4.37%; in [14], 1.43%; in [15], 2.27%; in [16] it was -3.07%; in [17], 1.13%; in assay [18], 0.82%. Besides, the inhibition in [19] stood at 0.61%; in assay [20], 0.55%.

Regarding `NC(=O)c1cc(-c2ccc(F)cc2)cc(-c2ccncc2)c1N`, the inhibition in [1] was 2.48%; in [2] it was -0.64%; in assay [3], -1.26%; in assay [4], 0.38%; in assay [5], -1.89%; in [6], 1.65%. For the same compound, the inhibition in [7] was 2.63%; in assay [8], -0.61%; in assay [9], 0.29%; in [10], 3.47%; in assay [11], 3.68%; in assay [12], 1.36%. Also, the inhibition in assay [13] was 3.98%; in assay [14], 0.77%; in [15], 0.56%; in assay [16], 0.67%; in [17], 0.41%; in assay [18], 3%. In addition, the inhibition in assay [19] is 3.74%; in assay [20] it was 1.26%.

`O=C1NC(=O)C(c2cccc(Cl)c2)=C1Nc1ccc(Cl)c(C(=O)O)c1`: the inhibition was -4.09% in assay [1]; -9.56% in assay [2]; 3.08% in assay [3]; -0.75% in [4]; 0.27% in assay [5]; 1.73% in [6]. Further, the inhibition is 2.47% in [7]; -1.22% in [8]; -0.07% in [9]; 3.4% in assay [10]; 2.06% in [11]; 1.45% in assay [12]. Moreover, the inhibition in [13] was 4.49%; in assay [14] it was -0.36%; in assay [15] it was -0.93%; in assay [16], 0.81%; in assay [17], 2.22%; in [18], 2.39%. In addition, the inhibition in assay [19] came to 3.13%; in assay [20], 3.48%.
